Test results as given in PubChem BioAssay.
Inconclusive results are not listed. The source made the active and inactive calls.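 The calls were made as follows, unless noted: active = percent response above a set limit, the screen-wide mean plus 3 SD (cut at about 130% in these data); inactive = the rest.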

What was measured:
[1] = yeast TOR pathway RPL19A-GFP modulators, primary screen, cell-based, S. cerevisiae, multiplex flow cytometry (AID 1862; in the data active = percent of DMSO control GFP below about 86%;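 also: lower values mimic rapamycin by blocking the RPL19A rise seen in DMSO cells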); conditions: S. cerevisiae RPL19A-GFP strain, flow cytometry fluorescence, 3 h; at 10 µM; stronger effect = lower value
[2] = modulators of MEP2-GFP levels in yeast, primary screen, S. cerevisiae, multiplex flow cytometry (AID 1867;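 active = GFP response, as percent of the DMSO control, above the screen-wide mean plus 3 SD, about 139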;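 also: median GFP channel fluorescence of barcode-gated MEP2-GFP cells measured by flow cytometry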); conditions: S. cerevisiae MEP2-GFP strain, 3 h, at 10 µM, stronger effect = higher value, 100% means same as DMSO wells
[3] = modulators of CIT2-GFP expression in yeast, primary screen, S. cerevisiae, GFP fusion, multiplex flow cytometry (AID 1870); conditions: 3 h, at 10 µM, stronger effect = higher value;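 also: barcoded CIT2-GFP strain pooled with four other GFP strains with rapamycin as positive control; median GFP fluorescence per well over plate mean of DMSO wells so 100% = DMSO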
[4] = modulators of LAP4-GFP expression in yeast, primary screen, S. cerevisiae, multiplex flow cytometry (AID 1873;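 active = GFP signal, as percent of the solvent control, above the screen mean plus 3 SD, about 149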); conditions: 3 h, at 10 µM, stronger effect = higher value
[5] = modulators of AGP1-GFP expression in yeast TOR pathway, primary screen, cell-based, multiplex flow cytometry, S. cerevisiae (AID 1887;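 active = GFP signal above the screen-wide mean plus 3 SD, that is over about 124.5% of the solvent control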;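 also: AGP1-GFP fusion strain of S. cerevisiae within a five-strain barcoded multiplex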); conditions: 3 h, at 10 µM, stronger effect = higher value
[6] = inhibitors of CD8+ T cell-vesicle binding, pilot screen, LFA-1/ICAM-1 modulator project, MLPCN validation set, flow cytometry (AID 2523;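 active = response below a set limit, under 55% cells CD8-positive and vesicle-bound, and CD8 cells' 90th-percentile brightness under 279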;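 as to vesicle binding response: mean PE anti-B7-1 fluorescence of CD8+ cells relative to row control; 100% = QL9-loaded vesicles with DMSO vehicle in the same plate row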); conditions: 2C mouse CD8+ T cells, at 7 µM, stronger effect = lower value; double positive events: measured here: CD8+/vesicle+ event percentage
[7] = molecular target: Integrin beta-1 (Homo sapiens) + Integrin alpha-4 (Homo sapiens) (UniProt P13612+P05556); test: inhibition of HUTS-21 binding to VLA-4, pilot screen, VLA-4 allosteric modulator project, U937 cells, HUTS-21 mAb, flow cytometry, validation set (AID 2674;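 active = inhibition above 50%, about 3 SD of the validation set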;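 also: antibody binding induced by the VLA-4 ligand LDV present at three times its Kd; 0% = LDV ligand with antibody and no compound and 100% = antibody without LDV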); conditions: HUTS-21 LIBS mAb binding, at 6.7 µM, stronger effect = higher value, binding induced by LDV ligand
[8] = superoxide lowering in aged yeast cells, pilot screen, validation compound set (AID 2706;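 active = superoxide response below 65% of plate, a cut near 3 SD across the whole screen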;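 also: yeast exposed to compound for one week at 30 degrees C before staining; 100% = mean of all compound wells on the same plate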); conditions: S. cerevisiae aging, superoxide DHE fluorescence; at 10 µM; stronger effect = lower value
[9] = molecular target: Beta-adrenergic receptor kinase 1 (Homo sapiens) (UniProt P25098); test: GRK2 binders displacing RNA aptamer, biochemical, validation, human GRK2, bead flow cytometry (AID 488806;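 active = aptamer binding inhibition above 30%, about 3 SD of noise from non-fluorescent compounds; inactive = inhibition at or below 30%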); conditions: bead-bound GRK2, FAM-aptamer displacement, at 10 µM, stronger effect = higher value
[10] = molecular target: Beta-2 adrenergic receptor (Homo sapiens) (UniProt P07550); test: beta2AR agonists driving receptor internalization, pilot screen, cell-based, FAP fluorogen, flow cytometry, validation set (AID 504459;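 active = percent response above 42, roughly 3 SD of non-fluorescent test compounds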;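 also: agonist-driven loss of surface beta2AR via internalization measured by FAP dye flow cytometry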); conditions: Am2.2-beta2AR cells, FAP surface receptor flow cytometry; at 10 µM; stronger effect = higher value
[11] = molecular target: AP-2 complex subunit beta (Homo sapiens) (UniProt P63010); test: inhibitors of arrestin peptide binding to AP2, pilot screen, biochemical, validation set, GST-AP2 beads, flow cytometry (AID 504541;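 active = inhibition above 54%, about 3 SD of non-fluorescent compounds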;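 also: AP2 carries R879A mutation and is captured from E. coli lysate; bead-bound FITC arrestin peptide fluorescence measuring arrestin peptide binding to AP2; 0% = DMSO wells and 100% = excess unlabeled arrestin peptide control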); conditions: FITC arrestin peptide, at 10 µM, stronger effect = higher value, AP2 beta2 appendage fragment, R879A mutant
[12] = yeast V-ATPase proton transport modulators, S. cerevisiae, pHLuorin, HTS validation (AID 504600; in the data active = response above about 15%;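 also: plate controls were DMSO for no effect and reference compound for full effect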); conditions: S. cerevisiae pHLuorin cytosolic pH, at 10 µM, stronger effect = higher value
[13] = tested on: anti-desmoglein-3 scFv antibody binding to human DSG3; test: inhibitors of anti-DSG3 scFv binding to DSG3, pilot screen, biochemical, validation compound set, bead-based, flow cytometry (AID 588368;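 active = binding below the plate cutoff, the plate median minus 3 SD, with a reading above zero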;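 also: signal is the median channel fluorescence of bead-bound GFP antibody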); conditions: Protein G beads, DSG3-Fc, scFv-GFP binding, at 10 µM, stronger effect = lower value
[14] = inhibitors of fungal efflux pumps CDR1, CDR2, MDR1, pilot screen, validation compound set, multiplex, phenotypic (AID 588506;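 active = efflux inhibition above 0.42, the validation set average plus 4 SD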;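 also: Nile Red retained in cells so higher fluorescence means more efflux inhibition; 0 = negative control wells and 1 = enniatin B 25 µM full block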); conditions: S. cerevisiae pump-expressing triplex, Nile Red efflux flow cytometry; at 10 µM; stronger effect = higher value; the pumps come from Candida albicans
[15] = molecular target: ATP-binding cassette sub-family B member 6 (Homo sapiens) (UniProt Q9NP58); test: ABCB6 transporter inhibitors, pilot screen, K562-ABCB6 cells, flow cytometry, validation set (AID 588550;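 active = inhibition above the screen-wide mean plus 3 SD, about 51%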;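 also: 0% = DMSO wells and 100% = benzethonium chloride 70 µM positive control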); conditions: K562-ABCB6 porphyrin accumulation, 1 h, at 10 µM, stronger effect = higher value
[16] = promoters of myeloid differentiation in arrested cells, primary screen, cell-based, GFP/MAC1 double positive, flow cytometry, validation set (AID 588685;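 active = differentiation response of at least 50%, scaled between solvent and reference control, from cells with both markers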;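 also: compound exposure lasts four days before antibody staining and flow analysis; 0% = DMSO wells and 100% = 5 µM fulvestrant positive control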); conditions: ER-HoxA9 marrow cells, stronger effect = higher value, normalized: vehicle 0, fulvestrant 100

ATP-binding cassette sub-family B member 6 (Homo sapiens), sequence (Q9NP58 whole entry, looked up): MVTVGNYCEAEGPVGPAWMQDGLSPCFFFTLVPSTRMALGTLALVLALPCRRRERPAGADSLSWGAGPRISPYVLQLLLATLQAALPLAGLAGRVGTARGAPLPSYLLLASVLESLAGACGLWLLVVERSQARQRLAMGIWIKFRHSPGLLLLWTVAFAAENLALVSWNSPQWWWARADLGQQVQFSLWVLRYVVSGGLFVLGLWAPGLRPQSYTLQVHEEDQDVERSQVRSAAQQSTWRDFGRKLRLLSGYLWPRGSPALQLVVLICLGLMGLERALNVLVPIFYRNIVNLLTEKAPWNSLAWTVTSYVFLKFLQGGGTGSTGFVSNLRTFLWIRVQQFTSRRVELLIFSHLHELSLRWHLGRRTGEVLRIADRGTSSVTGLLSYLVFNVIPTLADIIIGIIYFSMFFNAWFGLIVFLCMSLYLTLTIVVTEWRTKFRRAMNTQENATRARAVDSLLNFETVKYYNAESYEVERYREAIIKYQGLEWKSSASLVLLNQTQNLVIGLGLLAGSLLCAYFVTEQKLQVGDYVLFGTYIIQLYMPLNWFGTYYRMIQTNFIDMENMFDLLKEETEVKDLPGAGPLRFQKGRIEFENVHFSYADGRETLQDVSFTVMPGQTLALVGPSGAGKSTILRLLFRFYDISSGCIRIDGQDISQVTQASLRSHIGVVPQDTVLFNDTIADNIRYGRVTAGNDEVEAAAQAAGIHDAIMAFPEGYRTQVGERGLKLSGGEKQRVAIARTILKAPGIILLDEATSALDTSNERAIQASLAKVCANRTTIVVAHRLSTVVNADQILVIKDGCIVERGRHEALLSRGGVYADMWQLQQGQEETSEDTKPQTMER
Beta-2 adrenergic receptor (Homo sapiens), sequence (P07550 whole entry, looked up): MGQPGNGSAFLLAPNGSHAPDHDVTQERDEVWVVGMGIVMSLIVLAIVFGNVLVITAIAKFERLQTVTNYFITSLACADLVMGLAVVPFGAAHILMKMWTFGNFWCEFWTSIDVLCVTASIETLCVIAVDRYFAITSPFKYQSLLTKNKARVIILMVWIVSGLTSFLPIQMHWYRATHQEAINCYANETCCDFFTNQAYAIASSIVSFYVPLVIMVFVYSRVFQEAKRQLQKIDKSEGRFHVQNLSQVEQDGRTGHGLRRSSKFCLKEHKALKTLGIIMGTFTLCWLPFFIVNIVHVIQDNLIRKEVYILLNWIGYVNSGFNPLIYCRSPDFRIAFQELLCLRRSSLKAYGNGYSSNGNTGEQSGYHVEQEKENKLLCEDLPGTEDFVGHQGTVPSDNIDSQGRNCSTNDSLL
Beta-adrenergic receptor kinase 1 (Homo sapiens), sequence (P25098 whole entry, looked up): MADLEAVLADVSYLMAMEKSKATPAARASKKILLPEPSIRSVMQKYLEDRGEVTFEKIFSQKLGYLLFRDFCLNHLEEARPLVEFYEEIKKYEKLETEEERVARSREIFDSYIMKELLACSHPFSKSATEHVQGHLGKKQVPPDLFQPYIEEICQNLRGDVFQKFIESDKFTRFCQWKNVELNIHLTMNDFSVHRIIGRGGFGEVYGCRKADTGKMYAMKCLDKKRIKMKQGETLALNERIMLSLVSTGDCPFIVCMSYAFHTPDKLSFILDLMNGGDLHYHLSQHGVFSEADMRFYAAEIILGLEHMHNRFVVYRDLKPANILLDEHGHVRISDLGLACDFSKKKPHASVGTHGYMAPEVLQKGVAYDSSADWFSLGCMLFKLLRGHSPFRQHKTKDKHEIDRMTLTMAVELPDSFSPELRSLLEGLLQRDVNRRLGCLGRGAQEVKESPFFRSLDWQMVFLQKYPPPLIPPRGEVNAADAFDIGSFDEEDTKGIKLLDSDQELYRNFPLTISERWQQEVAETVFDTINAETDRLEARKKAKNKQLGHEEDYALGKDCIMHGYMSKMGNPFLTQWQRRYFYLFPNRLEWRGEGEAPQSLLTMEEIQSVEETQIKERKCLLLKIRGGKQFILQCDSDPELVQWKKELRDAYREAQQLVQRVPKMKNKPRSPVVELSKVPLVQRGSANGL
Integrin beta-1 (Homo sapiens) + Integrin alpha-4 (Homo sapiens), sequence (P05556 whole entry, looked up): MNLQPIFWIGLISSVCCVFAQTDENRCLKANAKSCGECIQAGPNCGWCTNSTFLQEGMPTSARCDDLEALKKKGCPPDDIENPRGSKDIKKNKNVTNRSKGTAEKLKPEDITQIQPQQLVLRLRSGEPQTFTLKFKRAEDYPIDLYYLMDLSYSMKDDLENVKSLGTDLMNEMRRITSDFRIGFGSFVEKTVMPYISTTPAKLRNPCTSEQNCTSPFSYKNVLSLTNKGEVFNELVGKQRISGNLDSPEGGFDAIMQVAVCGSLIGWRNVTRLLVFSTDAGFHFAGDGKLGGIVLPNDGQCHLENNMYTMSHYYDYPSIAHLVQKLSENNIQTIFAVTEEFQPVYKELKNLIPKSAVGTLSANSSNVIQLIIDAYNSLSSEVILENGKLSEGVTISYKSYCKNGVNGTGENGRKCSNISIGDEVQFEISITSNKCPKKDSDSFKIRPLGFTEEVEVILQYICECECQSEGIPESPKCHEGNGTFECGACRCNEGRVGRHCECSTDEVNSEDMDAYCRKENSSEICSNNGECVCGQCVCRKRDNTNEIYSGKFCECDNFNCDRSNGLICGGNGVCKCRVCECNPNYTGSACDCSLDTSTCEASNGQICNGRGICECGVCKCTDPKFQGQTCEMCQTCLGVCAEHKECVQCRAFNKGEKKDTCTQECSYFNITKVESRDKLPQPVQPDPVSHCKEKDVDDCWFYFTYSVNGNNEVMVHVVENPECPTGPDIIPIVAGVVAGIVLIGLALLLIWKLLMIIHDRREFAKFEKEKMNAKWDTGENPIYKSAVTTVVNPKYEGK
Integrin beta-1 (Homo sapiens) + Integrin alpha-4 (Homo sapiens), sequence (P13612 whole entry, looked up): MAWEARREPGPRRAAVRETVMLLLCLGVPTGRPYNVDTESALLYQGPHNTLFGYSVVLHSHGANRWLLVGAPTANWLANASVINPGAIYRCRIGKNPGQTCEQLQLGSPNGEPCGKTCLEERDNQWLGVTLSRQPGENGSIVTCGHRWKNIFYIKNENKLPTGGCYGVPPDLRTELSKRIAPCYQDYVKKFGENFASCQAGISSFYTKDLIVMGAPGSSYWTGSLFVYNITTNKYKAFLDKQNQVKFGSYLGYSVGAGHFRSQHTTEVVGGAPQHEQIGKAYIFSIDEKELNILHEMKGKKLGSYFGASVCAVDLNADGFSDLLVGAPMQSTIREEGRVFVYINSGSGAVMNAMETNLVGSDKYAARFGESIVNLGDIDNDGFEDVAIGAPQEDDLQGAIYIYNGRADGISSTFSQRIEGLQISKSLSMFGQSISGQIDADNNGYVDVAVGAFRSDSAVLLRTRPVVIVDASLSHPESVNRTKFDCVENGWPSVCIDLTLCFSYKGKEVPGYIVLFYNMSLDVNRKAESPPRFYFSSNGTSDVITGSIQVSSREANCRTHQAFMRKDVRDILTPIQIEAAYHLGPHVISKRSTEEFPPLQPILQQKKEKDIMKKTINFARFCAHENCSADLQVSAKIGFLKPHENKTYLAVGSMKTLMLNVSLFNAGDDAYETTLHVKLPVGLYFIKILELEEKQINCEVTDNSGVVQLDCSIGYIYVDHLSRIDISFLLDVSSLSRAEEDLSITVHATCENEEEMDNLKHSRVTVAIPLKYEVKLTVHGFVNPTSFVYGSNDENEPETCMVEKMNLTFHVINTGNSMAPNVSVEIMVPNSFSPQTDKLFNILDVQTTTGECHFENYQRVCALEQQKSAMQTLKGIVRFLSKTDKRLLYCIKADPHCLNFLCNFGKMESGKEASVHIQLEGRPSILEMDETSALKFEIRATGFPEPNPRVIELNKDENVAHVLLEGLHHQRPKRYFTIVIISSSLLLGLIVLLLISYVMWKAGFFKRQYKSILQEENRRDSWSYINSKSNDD
AP-2 complex subunit beta (Homo sapiens), sequence (P63010 whole entry, looked up, the tested form may be a part, one chain of several): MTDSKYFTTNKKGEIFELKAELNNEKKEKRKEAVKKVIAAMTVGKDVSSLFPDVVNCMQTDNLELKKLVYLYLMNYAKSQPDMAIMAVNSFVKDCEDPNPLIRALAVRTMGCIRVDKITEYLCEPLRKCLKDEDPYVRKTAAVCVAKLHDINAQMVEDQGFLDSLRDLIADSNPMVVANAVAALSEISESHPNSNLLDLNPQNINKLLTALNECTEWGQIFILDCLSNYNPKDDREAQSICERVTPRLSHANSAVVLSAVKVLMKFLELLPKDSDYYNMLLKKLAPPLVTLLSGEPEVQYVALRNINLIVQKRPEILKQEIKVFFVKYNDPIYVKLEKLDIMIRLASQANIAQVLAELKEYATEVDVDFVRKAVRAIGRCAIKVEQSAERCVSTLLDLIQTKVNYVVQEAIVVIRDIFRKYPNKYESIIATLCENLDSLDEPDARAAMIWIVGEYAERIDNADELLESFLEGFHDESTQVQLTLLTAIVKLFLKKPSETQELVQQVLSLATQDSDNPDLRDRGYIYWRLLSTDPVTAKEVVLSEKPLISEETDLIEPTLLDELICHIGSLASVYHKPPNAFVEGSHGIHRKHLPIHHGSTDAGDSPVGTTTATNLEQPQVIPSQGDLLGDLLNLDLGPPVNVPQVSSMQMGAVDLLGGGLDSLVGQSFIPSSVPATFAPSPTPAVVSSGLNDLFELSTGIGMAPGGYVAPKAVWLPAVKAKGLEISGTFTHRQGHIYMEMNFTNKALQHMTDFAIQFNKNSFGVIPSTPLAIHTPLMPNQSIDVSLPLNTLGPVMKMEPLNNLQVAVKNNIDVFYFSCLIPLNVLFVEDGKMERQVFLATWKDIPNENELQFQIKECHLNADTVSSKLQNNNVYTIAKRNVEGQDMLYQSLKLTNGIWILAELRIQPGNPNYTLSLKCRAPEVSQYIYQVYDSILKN

O=C(COc1ccccc1)Nc1ccc2c(c1)C(=O)N(CC1CCCO1)C2=O (stereo not drawn)
inactive: percent of DMSO control GFP [1] 100% | GFP response vs DMSO [2] 102% | percent response of DMSO control [3] 102% | GFP response vs DMSO [4] 113% | GFP response, % of DMSO [5] 106% | vesicle binding response [6] 179% | inhibition [7] 13.7% | superoxide response (% of plate) [8] 110% | aptamer binding inhibition [9] 3% | response [10] 3.99% | inhibition [11] 4.36% | response [12] -0.92% | binding (% of control) [13] 100% | inhibition [15] -12% | differentiation response [16] -8.96%
active: efflux inhibition (fraction of control) [14] 0.47
61.5%: double positive events [6]

CC(C)OC(=O)c1ccc(NC(=O)c2cncc(Br)c2)cc1
56.1%: double positive events [6]
inactive: percent of DMSO control GFP [1] 103% | GFP response vs DMSO [2] 104% | percent response of DMSO control [3] 98.6% | GFP response vs DMSO [4] 103% | GFP response, % of DMSO [5] 88.5% | vesicle binding response [6] 143% | inhibition [7] 16.3% | superoxide response (% of plate) [8] 114% | aptamer binding inhibition [9] -1% | response [10] 0.79% | inhibition [11] -2.11% | response [12] 4.94% | binding (% of control) [13] 99% | efflux inhibition (fraction of control) [14] 0.04 | inhibition [15] -3% | differentiation response [16] -7.5%

CC(=O)c1c(C)c(C)c2n1CCn1c(C)ccc1-2
60.2%: double positive events [6]
inactive: percent of DMSO control GFP [1] 105% | GFP response vs DMSO [2] 107% | percent response of DMSO control [3] 93.1% | GFP response vs DMSO [4] 121% | GFP response, % of DMSO [5] 107% | vesicle binding response [6] 141% | inhibition [7] -36.9% | superoxide response (% of plate) [8] 99.4% | aptamer binding inhibition [9] 0% | response [10] -22.4% | inhibition [11] 6.32% | response [12] -6.83% | binding (% of control) [13] 116% | efflux inhibition (fraction of control) [14] -0.09 | inhibition [15] -18% | differentiation response [16] -5.97%

CC(=O)CCc1c(C)c2cccc(C)c2[nH]c1=O
56.4%: double positive events [6]
inactive: percent of DMSO control GFP [1] 104% | GFP response vs DMSO [2] 99.6% | percent response of DMSO control [3] 103% | GFP response vs DMSO [4] 97.4% | GFP response, % of DMSO [5] 98.8% | vesicle binding response [6] 269% | inhibition [7] -9.98% | superoxide response (% of plate) [8] 105% | aptamer binding inhibition [9] 1% | response [10] -3.42% | inhibition [11] -3.21% | response [12] -0.84% | binding (% of control) [13] 95.5% | efflux inhibition (fraction of control) [14] -0.03 | inhibition [15] 9% | differentiation response [16] -18.4%
